# Compound activity (PubChem BioAssay)
# Sampled rows, rich in hits. Any-hit rate of the full collection: about 19%.
# TDP1 cell CPT: DT40-hTDP1 cell growth loss with CPT; Potency, µM (doses to about 46.2 µM), for inactives: top-dose activity change, negative = growth inhibition, actives largely listed as inhibitors; hit rate 12% among 420,000; chicken DT40 Tdp1-/-;hTDP1 cells + 20 nM CPT, ATP luminescence, 48 h; AID 686979; further: potency means the concentration at half of the fitted maximal effect; nearly all actives have a fitted effect of over 55% in size
#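 Chicken DT40 Tdp1-/- cells complemented with human TDP1, 400 cells/well, exposed to compounds plus 20 nM camptothecin for at least 48 h at 37 C; viability read as ATP content by CellTiter-Glo luminescence.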
# HT1080 IDH1KD tx: kills HT-1080 cells with IDH1 knockdown; Potency, µM (doses to about 46.1 µM), for inactives: top-dose activity, negative = toxicity, most hits filed as cytotoxic; HT-1080 IDH1 knockdown viability, ATP luminescence, 48 h; hit rate 2% among 360,000; AID 686971;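 further: potency means the concentration at half of the fitted maximal effect; 0% = DMSO wells and -100% = cell-free medium wells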
#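 In this qHTS, HT-1080 cells depleted of IDH1 are exposed for 48 h at 37 °C to compound titrations. Toxicity is scored from CellTiter-Glo luminescence, with DMSO as full viability and medium alone as none.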
# DT40 TDP1 no CPT: qHTS for Inhibitors of human tyrosyl-DNA phosphodiesterase 1 (TDP1): qHTS in cells in absence of CPT; DT40 Tdp1-/- hTDP1 cells, no CPT, ATP luminescence, 48 h; Potency, µM (series often up to 46.2 µM), inactives show top-dose activity change, negative = growth inhibition, most hits filed as inhibitors; hit rate 15% among 420,000; further: potency means the concentration at half of the fitted maximal effect; nearly all actives have a fitted effect of over 55% in size
#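 Growth of hTDP1-complemented DT40 Tdp1-knockout cells is measured by ATP luminescence after at least 48 hr compound exposure at 37 °C, with DMSO substituting for the 20 nM CPT used in the parallel screen.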
# HT1080NT lethal: kills 2HG-producing HT-1080-NT fibrosarcoma cells; AID 686970; HT-1080-NT fibrosarcoma viability, CellTiter-Glo ATP luminescence, 48 h; hit rate 1.6% among 360,000; Potency, µM (highest dose often 46.1 µM), for the others: top-dose activity, negative = less viability, most hits filed as cytotoxic;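 further: NT is the 2HG producing partner of a matched IDH1 knockdown line; potency means the concentration at half of the fitted maximal effect; 0% = DMSO-treated cells and -100% = media-only wells without cells; nearly all actives have a fitted effect of over 55% in size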
#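 HT-1080-NT; 750 cells/well; 5% FBS RPMI; 48 h compound, 37 degrees C; CellTiter-Glo luminescence; curve fitting and curve-class assignment.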
# IL1B secr inh: blocks inflammasome-driven IL-1 beta release | THP-1 LPS/ATP IL-1B secretion, AlphaLISA, 16 h; stronger effect = lower value | activity change, % at 57.5 µM | hit rate 4.7% among 360,000 | AID 743279; in the data active means activity change below about -50%; inconclusive means mostly about -30% to -49%
#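 Secreted IL-1B measured by AlphaLISA bead assay after 16 h compound exposure of THP-1 cells; compounds (final up to 57.5 uM) added 1 h before LPS (250 ng/mL) and ATP (1.25 mM) stimulation; lower signal means less secretion.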
# ELG1 repair inh: inhibitors of ELG1-dependent DNA repair in HEK293T cells. HEK293T ELG1-luciferase reporter, luminescence, 16 h; DNA damage induced by 5-fluorouridine. Potency, µM (highest dose often 46.1 µM), for inactives: at the top dose activity change, negative = inhibition, hits mostly inhibitors. hit rate 2.3% among 330,000. AID 504467; further: potency means the concentration at half of the fitted maximal effect; nearly all actives have a fitted effect of over 55% in size
#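 Reporter activity after DNA damage by 5-fluorouridine is monitored. Compound-treated cells incubate 16 hr at 37 °C, then ONE-Glo is added for 30 min before luminescence reading.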
# Starred values were filed as active, the others as inactive; ? = inconclusive; · = no result given. Unless noted, the call rests on the fitted dose curve; in most records, active means well fitted curve in the direction sought with a large enough effect; inconclusive means small, poorly fitted or top-dose-only effect, or another doubt; inactive means no such curve, though single readings can be large; an effect the other way counts as inactive or inconclusive. Unless noted, on the % scale 0 is the no-effect control and ±100 the full control effect.
SMILES,TDP1 cell CPT,HT1080 IDH1KD tx,DT40 TDP1 no CPT,HT1080NT lethal,IL1B secr inh,ELG1 repair inh
Cc1ccc(S(=O)(=O)N2CC3(O)CN(C(=O)OC(C)C)N(C(=O)OC(C)C)CC3(OC(=O)NCc3ccco3)C2)cc1 (stereo unspecified),?,3%,21µM*,4%,-56*,·
CCC1(C2CCN(Cc3ccc(C)s3)CC2)NC(=O)N(CC2COc3ccccc3O2)C1=O (stereo unspecified),?,·,21µM*,·,·,·
Cc1nc(NCc2ccco2)[nH]c(=O)c1CCC(C)C,?,-1%,?,11%,8,-10%
Cc1ccc(C(=O)NC(=S)Nc2cccc3nsnc23)cc1,-15%,2%,-19%,1%,23,?
Cn1cnc(S(=O)(=O)N2CCC(C(=O)N3CCN(c4ccc(Cl)cc4)CC3)CC2)c1,?,·,-25%,·,·,·
Cc1cc(N2CCN(C/C=C/c3ccccc3)CC2)n2ncnc2n1,16µM*,-8%,10µM*,0%,-21,?
CCOC(=O)C1=C[C@@H](C)N(S(=O)(=O)c2ccc(C)cc2)[C@H]1c1ccccc1,?,-7%,?,-3%,1,·
Cc1cnccn1,?,·,11%,·,·,·
Nc1c(C(=O)NC2CCCC2)c2nc3ccccc3nc2n1N,?,-29%,23µM*,-22%,-4,0%
CCN(CC)C(=O)c1sc2c(c1C)c(=O)n(CCc1ccccc1)c(=O)n2Cc1cccc(Cl)c1,23µM*,·,15µM*,·,·,·
CCCCCCCCNS(=O)(=O)CCNC1CC1,?,-1%,-20%,5%,11,·
Cc1nc2cc(NS(=O)(=O)c3ccccc3F)ccc2s1,-29%,4%,-15%,6%,1,8%
CC1CC(C)CN(S(=O)(=O)c2ccc(C(=O)N3CCN(c4ccccc4)CC3)cc2)C1 (stereo unspecified),?,?,?,-11%,-66*,?
COc1ccc([N+](=O)[O-])cc1NC(=O)C(C)N(C)Cc1cccc(OC)c1OC (stereo unspecified),21µM*,-1%,16µM*,4%,2,9.2µM*
CC(C)CC(=O)Nc1nnc(SCC(=O)NC2CCCCC2)s1,-3%,5%,0%,9%,1,?
CC(C)Cc1nnc(NC(=O)CN2C(=O)NC3(CCCC3)C2=O)s1,-12%,3%,-15%,-6%,4,9%
O=C(c1ccc(S(=O)(=O)c2cccc(Cl)c2)c([N+](=O)[O-])c1)N1CCN(Cc2ccccc2)CC1,3.7µM*,?,5.8µM*,8.2µM*,-99*,?
COc1ccccc1NC1=C(N2CCCCC2)C(=O)c2ccccc2C1=O,2.1µM*,?,1.8µM*,4.6µM*,?,1.8µM*
Fc1cccc(Cc2c(-c3ccco3)nc3ccc(Br)cn23)c1,16µM*,16µM*,16µM*,?,-24,·
Cc1ccc(S(=O)(=O)C[C@@H]2OC[C@H](C(C)C)N2S(=O)(=O)c2ccc(C)cc2)cc1,18µM*,-6%,16µM*,-2%,-2,·
Cc1cccc(C(=O)Nc2nc3c(s2)CCCC3)c1,?,·,18µM*,·,·,·
O=C(COc1ccc(Cl)cc1)Nc1nnc(-c2ccc3c(c2)CCCC3)o1,-4%,9%,5.8µM*,19%,15,?
N#Cc1cccc(NC(=O)COC(=O)Cn2nc(-c3ccccc3)oc2=O)c1,-13%,0%,-7%,-6%,0,8%
COc1cccc(-c2cn3c(n2)sc2cc(C(=O)NCCc4ccc(OC)c(OC)c4)ccc23)c1,4.6µM*,·,2.3µM*,·,·,·
Cc1cnc(CNC(=O)c2c3n(c(C)cc2=O)-c2ccccc2SC(c2ccsc2)C3)cn1 (stereo unspecified),-10%,·,-7%,·,·,·
SMILES,TDP1 cell CPT,HT1080 IDH1KD tx,DT40 TDP1 no CPT,HT1080NT lethal,IL1B secr inh,ELG1 repair inh
CCc1nnc(SCC(=O)Nc2ccc(Cl)cc2F)c2cc3occc3n12,23µM*,·,15µM*,·,·,·
Cc1ccc(Sc2ccc(CN3CCCCC3)cc2[N+](=O)[O-])cc1,18µM*,-4%,?,-3%,0,-5%
c1ccc2c(CCNc3ncnc4nc[nH]c34)cccc2c1,23µM*,-15%,18µM*,1%,104,23µM*
COc1ccc([C@H]2C[C@@H](O)C[C@@H](CCn3cc(-c4ccccc4)nn3)O2)cc1,-21%,12%,-18%,11%,55,·
CCCCC(=O)N1CCCC(c2nc(-c3cccc(OC)c3)no2)C1 (stereo unspecified),?,7%,15µM*,0%,-2,?
CN(Cc1cn(Cc2ccc(Cl)cc2)nn1)C1CN(Cc2cn(Cc3ccc(Cl)cc3)nn2)S(=O)(=O)C1 (stereo unspecified),18µM*,-6%,13µM*,-17%,?,·
O=[N+]([O-])c1ccc(-c2nnc(-c3ccccc3)c(NCCCO)n2)cc1,21µM*,-7%,16µM*,1%,-18,-27%
COc1ccc2c(c1)CCc1c(C(=O)Nc3cc(OC)c(Cl)cc3OC)noc1-2,-5%,·,?,·,·,·
COc1ccc(N2CCN(CCCNC(=O)c3cnn(-c4ccc(C)cc4)c3-n3cccc3)CC2)cc1,5.8µM*,·,5.2µM*,·,·,·
N#CC(C#N)=C1NC(N)=C(C#N)C(c2ccccc2)=C1C#N,·,·,·,·,·,6%
COCCN1CCN(Cc2nc(Cc3ccc(OC)c(OC)c3)no2)CC1,-14%,6%,15%,-4%,2,14%
COc1ccc(C(=O)NC(C)CCn2cccn2)cc1OC1CCN(C(C)C)CC1 (stereo unspecified),-4%,15%,0%,9%,-18,4%
